This assay in a line: EMT-state selective cytotoxicity in co-culture – imaging, PC-3E GFP, TEM4-18 mCherry, primary screen (AID 1345086).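 For all read-outs here: cells exposed to compound for 72 h before imaging.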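 For red/green cell ratio (normalised): normalised mesenchymal count divided by normalised epithelial count so high means epithelial killing.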 The conditions noted are these: PC-3E GFP / TEM4-18 mCherry co-culture, imaging cell counts, at 1 µM; for red/green cell ratio (normalised): actives lie on both sides, counts scaled to control wells, 1 = unselective.
The mark [1] stands for this setting: measured here: epithelial PC-3E GFP cell survival.
Setting [2] is: measured here: mesenchymal TEM4-18 mCherry cell survival.

Structures are written as SMILES. Values joined by “and” are separate entries in the source; they are usually repeats but may differ in a detail not shown here. Identical values can stand only once. Active and inactive are the calls of the source.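 Rule for the calls: active = compounds killing one labelled cell type while sparing the other, by normalised counts and ratio limits, not self-fluorescent; inactive = the rest.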

On to `Oc1c(Cl)cc(Cl)cc1Sc1cc(Cl)cc(Cl)c1O`, for which the red/green cell ratio (normalised) is 0.99 (inactive). Under setting [1], this molecule came in with a normalised cell number of 1.15. This molecule came in with a normalised cell number under setting [2] of 1.14.
On to `CCN(CC)CCOC(=O)C(c1ccccc1)C1CCCCC1` (stereo unspecified), for which the red/green cell ratio (normalised) was 0.94 (inactive). Under setting [1], this molecule showed a normalised cell number of 0.95. Besides, the normalised cell number under setting [2] came to 0.89.
In the case of `COc1c2occc2c(OC)c2c(=O)cc(C)oc12`, the red/green cell ratio (normalised) is 0.89 (inactive). Under setting [1], the normalised cell number came to 1.07. Moreover, the normalised cell number under setting [2] is 0.95.
Taken in the same sequence, the figures for `Nc1nccs1` were 0.78 (inactive), 1.25 and 0.98.
On the same counts, the results for `CC(=O)Nc1ccc(S(=O)(=O)Nc2ccc([N+](=O)[O-])cc2)cc1` are 0.81 (inactive), 1.34 and 1.08.
On to `Nc1ccc(N=Nc2ccccc2)c(N)n1`, for which the red/green cell ratio (normalised) is 0.86 (inactive). Under setting [1], this molecule returned a normalised cell number of 1.07. The normalised cell number under setting [2] stood at 0.92.
Taken in the same sequence, the figures for `CN(C)CCOC(=O)COc1ccc(Cl)cc1` were 0.89 (inactive), 0.98 and 0.87.
On the same counts, the results for `O=C1c2c(O)cccc2Cc2cccc(O)c21` are 0.95 (inactive), 1.25 and 1.19.
On the same counts, the results for `CCN1CCCC(OC(=O)C(c2ccccc2)c2ccccc2)C1` (stereo unspecified) are 1.28 (inactive), 0.93 and 1.19.
On to `NCCCC(=O)O`, for which the red/green cell ratio (normalised) was 0.83 (inactive). Also, the normalised cell number under setting [1] was 1.17. The normalised cell number under setting [2] came to 0.97.
Taken in the same sequence, the figures for `C[N+]12CCC(CC1)C(OC(=O)C(O)(c1ccccc1)c1ccccc1)C2` (stereo unspecified) were 1.14 (inactive), 1.17 and 1.33.
Taken in the same sequence, the figures for `CN1CCC(=C2c3ccccc3Sc3ccccc32)CC1` were 1.08 (inactive), 1.03 and 1.11.
On the same counts, the results for `CCN(CC)CCNC(=O)c1ccc(NC(C)=O)cc1` are 1.26 (inactive), 0.89 and 1.13.
Regarding `CC(CN(C)C)CN1c2ccccc2CCc2ccccc21` (stereo unspecified), the red/green cell ratio (normalised) is 1.03 (inactive). Further, the normalised cell number under setting [1] came out at 1.32. Besides, the normalised cell number under setting [2] stood at 1.36.
On the same counts, the results for `CCCCOc1ccc(OCCCN2CCOCC2)cc1` are 0.85 (inactive), 1.15 and 0.98.
Turning to `O=C(O)CCC(=O)Nc1ccc(S(=O)(=O)Nc2nccs2)cc1`, the red/green cell ratio (normalised) was 1.01 (inactive). Also, under setting [1], the normalised cell number came to 1.11. Under setting [2], the normalised cell number stood at 1.13.
On the same counts, the results for `OC(CCN1CCCCC1)(c1ccccc1)c1ccccc1` are 0.87 (inactive), 1.06 and 0.92.
Taken in the same sequence, the figures for `CCN(CC)CCNC(=O)c1cc(Br)c(N)cc1OC` were 0.92 (inactive), 0.97 and 0.89.
On the same counts, the results for `CCCCCCOc1ccccc1C(N)=O` are 1 (inactive), 0.94 and 0.94.
For the molecule `Nc1nc2c(c(=O)[nH]1)N(C=O)C(CNc1ccc(C(=O)N[C@@H](CCC(=O)O)C(=O)O)cc1)CN2` (stereo partly specified), the red/green cell ratio (normalised) is 1.45 (inactive). Under setting [1], this molecule returned a normalised cell number of 0.95. Also, the normalised cell number under setting [2] came out at 1.38.
Regarding `CC(=O)OC(C)C[N+](C)(C)C` (stereo unspecified), the red/green cell ratio (normalised) is 1.16 (inactive). The molecule further returned a normalised cell number under setting [1] of 0.97. The normalised cell number under setting [2] was found to be 1.13.
For the molecule `Nc1ccc(S(=O)(=O)Nc2nccs2)cc1`, the red/green cell ratio (normalised) was 1.36 (inactive). The same molecule showed a normalised cell number under setting [1] of 0.91. The molecule further returned a normalised cell number under setting [2] of 1.24.
On the same counts, the results for `COc1ccc(C(=O)c2ccccc2O)c(O)c1` are 1.27 (inactive), 1.28 and 1.63.
Regarding `Cc1[nH]c(C)c(Cl)c(=O)c1Cl`, the red/green cell ratio (normalised) is 0.99 (inactive). Under setting [1], this molecule had a normalised cell number of 1. This molecule showed a normalised cell number under setting [2] of 0.99.
On the same counts, the results for `Cc1cc(NC(=O)C2=C(O)c3ccccc3S(=O)(=O)N2C)no1` are 0.87 (inactive), 0.97 and 0.84.
`CN1CCN(c2cc3c(cc2F)c(=O)c(C(=O)O)cn3-c2ccc(F)cc2)CC1`: the red/green cell ratio (normalised) was 1.21 (inactive) and 1.18 (inactive). In addition, under setting [1], the normalised cell number was 0.99 and 0.72. The normalised cell number under setting [2] is 1.2 and 0.85.
`NC(N)=NS(=O)(=O)c1ccc(N)cc1`: the red/green cell ratio (normalised) is 1.03 (inactive). Also, under setting [1], the normalised cell number is 0.95. This molecule gave a normalised cell number under setting [2] of 0.98.
On the same counts, the results for `Nc1ccc(S(=O)(=O)NC(=O)c2ccccc2)cc1` are 1.62 (inactive), 0.9 and 1.46.
Taken in the same sequence, the figures for `CC(N)CCCC(C)(C)O` (stereo unspecified) were 0.95 (inactive), 0.99 and 0.93.
On the same counts, the results for `CC(Cc1cccc(C(F)(F)F)c1)NCCOC(=O)c1ccccc1` (stereo unspecified) are 0.76 (inactive), 1.26 and 0.95.
Take `COc1cccc(OC)c1C(=O)N[C@@H]1C(=O)N2[C@@H]1SC(C)(C)[C@@H]2C(=O)O`: the red/green cell ratio (normalised) is 1 (inactive). Under setting [1], the normalised cell number turned out to be 1.16. Under setting [2], this molecule showed a normalised cell number of 1.15.
On the same counts, the results for `CCCC(C(=O)OCCN(CC)CC)(c1ccccc1)c1ccccc1` are 1.41 (inactive), 0.9 and 1.28.
On the same counts, the results for `CCn1cc(C(=O)O)c(=O)c2cnc(N3CCNCC3)nc21` are 1.01 (inactive), 0.76 and 0.77.
On the same counts, the results for `CCCCCC(C)N` (stereo unspecified) are 1.26 (inactive), 0.94 and 1.18.
With `CC(=O)Oc1cccc2c1C(=O)c1c(OC(C)=O)cc(C(=O)O)cc1C2=O`, the red/green cell ratio (normalised) is 0.93 (inactive). For the same molecule, the normalised cell number under setting [1] came out at 1.07. Under setting [2], the normalised cell number came out at 0.99.
`CN(C)CCCN1c2ccccc2Sc2ccccc21`: the red/green cell ratio (normalised) was 1.19 (inactive). For the same molecule, the normalised cell number under setting [1] stood at 1.03. Also, under setting [2], the normalised cell number was found to be 1.24.
Taken in the same sequence, the figures for `O=C(O)c1ccccc1O` were 1.29 (inactive), 0.92 and 1.19.
On to `Nc1ccc(C(=O)O)cc1`, for which the red/green cell ratio (normalised) was 1 (inactive). Under setting [1], this molecule came in with a normalised cell number of 1.02. The molecule further displayed a normalised cell number under setting [2] of 1.02.
As for `CC(C(=O)O)c1ccc(C(=O)c2cccs2)cc1` (stereo unspecified), the red/green cell ratio (normalised) was 1.06 (inactive). Besides, the normalised cell number under setting [1] worked out at 0.96. Besides, the normalised cell number under setting [2] came to 1.02.
On the same counts, the results for `O=C1OC(c2ccc(O)cc2)(c2ccc(O)cc2)c2ccccc21` are 1.12 (inactive), 0.94 and 1.05.
On to `CCn1cc(C(=O)O)c(=O)c2cc3c(cc21)OCO3`, for which the red/green cell ratio (normalised) was 1.09 (inactive). This molecule registered a normalised cell number under setting [1] of 1.15. Under setting [2], the normalised cell number is 1.25.
Regarding `CC(=O)Nc1ccccc1`, the red/green cell ratio (normalised) was 1.11 (inactive). Under setting [1], this molecule gave a normalised cell number of 1.06. For the same molecule, the normalised cell number under setting [2] is 1.18.

The record behind these values is PubChem BioAssay.
